Assay results as given in ChEMBL document CHEMBL4513216, “Probing the Open Global Health Chemical Diversity Library for Multistage-Active Starting Points for Next-Generation Antimalarials” (ACS Infect Dis, 2020).
Among all 69,000 compounds or so, about 8,600 (12%) showed an effect of 50% or more. The entries come from a sample that favours strong results as a whole.

Test system: Plasmodium berghei
Assay: Screen against P. berghei liver stage (PbLuc), transformed with Luciferase, at 10uM
Format: functional, HepG2
Details: tested at 10 uM

Going from COc1cc(C(C)=O)ccc1OC12CCCN(CC1)C2 (stereo not drawn) to CC(=O)c1ccc(N2CCC3(CC2)CC(=O)N(C)C3)nc1, the INHIBITION falls from 47.7% to 34.1%.

First: CCc1ccc(CN2CCCn3c(nc(Cn4ccnc4)cc3=O)C2)o1
Second: Cc1ccc(CN2CCC[C@]3(C(=O)O)CN(c4ncccn4)C[C@@H]3C2)o1
The INHIBITION of the first is lower: -2.17% for the first, 15.9% for the second.

Going from CCO[C@@H]1CCN(C(=O)c2ccc[nH]2)[C@@H]1Cc1cccnc1 to c1cncc(CN2CCC(c3csc4nccn34)CC2)c1, the INHIBITION falls from 36.9% to 3.295%.

Going from Cc1ccc(C(=O)N2CCOCC2C(N)=O)c(F)c1 (stereo not drawn) to Cc1ccc(S(=O)(=O)N2CCOCC2C(N)=O)c(F)c1 (stereo not drawn), the INHIBITION falls from 54.5% to 27.4%.

Compared with Cc1ccc(C(=O)N2CC(C(N)=O)O[C@H](C)C2)c(F)c1 (stereo partly drawn), Cc1ccccc1C(=O)N1C[C@@H]2OCCN(c3ncccn3)[C@@H]2C1 is higher in INHIBITION: -110% for the first, -2.35% for the second.

First: Cc1noc(C(C)SCc2ccccn2)n1 (stereo not drawn)
Second: CCOc1cccc(CSC(C)c2nc(C)no2)n1 (stereo not drawn)
The INHIBITION of the first is higher: 14.3% for the first, -10.8% for the second.

Going from CCOc1ccc(CSC(C)c2nc(C)no2)nc1 (stereo not drawn) to CCOc1cccc(CNCc2ccc(NC(=O)NC(C)C)cc2)c1, the INHIBITION falls from 60.2% to -18%.

First: CNc1nc2cn(C3CCCC3)c(=O)c-2c[nH]1
Second: O=c1c2ccc(Cl)cc2ncn1CCCN1CCCCC1CO (stereo not drawn)
The INHIBITION of the first is lower: -24.5% for the first, 22.9% for the second.

Going from CC1CN(C)CCN1CC(=O)NCCOc1ccc2c(c1)OCO2 (stereo not drawn) to CCCN1CCN(Cc2cc3cc(OCC)ccc3[nH]c2=O)CC1, the INHIBITION falls from 18.7% to 6.67%.

Going from O=C(c1ccco1)N1CC(S(=O)(=O)c2ccc(Cl)cc2)C1 to O=C(c1cccnc1)N1CC(S(=O)(=O)c2ccc(Cl)cc2)C1, the INHIBITION falls from 50.5% to 29.7%.

First: O=C(c1ccccn1)N1CC(S(=O)(=O)c2ccc(Cl)cc2)C1
Second: CN1CCN(S(=O)(=O)c2cccc(F)c2)c2ccccc21
The INHIBITION of the first is lower: -54.7% for the first, 46.6% for the second.

First: c1ccc2c3c([nH]c2c1)C(c1nn[nH]n1)CCC3 (stereo not drawn)
Second: c1cnnc(N[C@@H]2CC[C@@H]3CN(Cc4c[nH]c5ccccc45)C[C@@H]32)c1
The INHIBITION of the first is lower: 26.4% for the first, 31.6% for the second.

Going from Cn1ccnc1C1(O)CCCN(Cc2ccncc2)CC1 (stereo not drawn) to O=C(c1ccno1)N1CCc2ncnc(-c3ccncc3)c2CC1, the INHIBITION rises from 7.36% to 35.5%.

First: COc1ccc(C2c3c(N)nc(SC)nc3N=C3CCCC(=O)C32)cc1 (stereo not drawn)
Second: CO[C@H]1CN(Cc2c(C)ccc3ncccc23)CC[C@H]1N
The INHIBITION of the first is higher: 21.7% for the first, -69.3% for the second.

Going from COc1cc2c(cc1CNC(Cc1cccs1)c1nccs1)OCCO2 (stereo not drawn) to COc1cc2c(cc1CNC(Cc1cccs1)c1nccs1)OCO2 (stereo not drawn), the INHIBITION falls from 36.9% to 20.07%.

Going from CCOc1cc2c(cc1CNC(Cc1cccs1)c1nccs1)OCO2 (stereo not drawn) to CCc1cc(OC)c(OC)cc1C(=O)Nc1cccnc1, the INHIBITION falls from 52% to 22.6%.

Compared with CCc1nnc(Nc2cc(C)nc(C3CCN(c4cnccn4)C3)n2)s1 (stereo not drawn), Cc1cccc(CN2CCc3ncnc(NC4CCC4)c3CC2)n1 is lower in INHIBITION: 32.3% for the first, -24.8% for the second.

Going from CCOc1ccc2[nH]c(=O)c(CN3CCN(S(N)(=O)=O)CC3)cc2c1 to CCOc1ccc2[nH]c(=O)c(CN3CCC(O)CC3)cc2c1, the INHIBITION falls from 94.3% to 20.2%.

First: CCCN(CCOC)C(=O)c1cc(Cn2c(C)nc3ccccc32)[nH]n1
Second: CCCN(CC)C(=O)c1cc(Cn2c(C)nc3ccccc32)[nH]n1
The INHIBITION of the first is lower: 65.7% for the first, 75.7% for the second.

Compared with Cc1nc2ccccc2n1Cc1cc(C(=O)N(C)C2CCOC2)n[nH]1 (stereo not drawn), CCN(CCO)C(=O)c1cc(Cn2c(C)nc3ccccc32)[nH]n1 is higher in INHIBITION: -39.9% for the first, 24.9% for the second.

Going from NC(=O)CNC(=O)c1cc(Cn2cnc3ccccc32)[nH]n1 to CCn1nc(C)c(CN(CCOC)C(=O)c2ccc(=O)[nH]n2)c1C, the INHIBITION rises from -72.5% to -65%.

First: COCc1nc(C(=O)N2CCCC2c2cccs2)cs1 (stereo not drawn)
Second: O=C(Nc1ccc(N2CCCC2)nc1)N1CCc2sccc2C1
The INHIBITION of the first is higher: 42% for the first, -11.5% for the second.

Going from c1cc(CN2C[C@@H]3OCCN(CC4CCCO4)[C@@H]3C2)cs1 (stereo partly drawn) to CN(C)C(=O)[C@@H]1CCO[C@@H]2CCN(CCOCc3ccccc3)C[C@H]21, the INHIBITION falls from 46.2% to 43.1%.

Compared with COc1cc(CNCc2ccc(NC(=O)NC(C)C)cc2)cc(OC)c1, COc1cccc(CNCc2ccc(NC(=O)NC(C)C)cc2)c1 is lower in INHIBITION: 60% for the first, 29.4% for the second.

Compared with CC(C)(NC(=O)c1ccc(-c2ccc(F)cc2)s1)C(N)=O, O=C(O)c1c[nH]c2cc(NS(=O)(=O)c3ccc(Cl)cc3F)ccc12 is lower in INHIBITION: 4.12% for the first, -2.19% for the second.

First: CCCc1nnsc1C(=O)N1CCCC1(C)C(=O)N1CCOCC1 (stereo not drawn)
Second: CCCN1CC2(CCN(c3ccc(C(C)=O)cn3)CC2)CC1C(=O)O (stereo not drawn)
The INHIBITION of the first is lower: -53.1% for the first, -12.5% for the second.

Compared with O=C1CC(N(C(=O)c2ccc(F)c(F)c2)C2CC2)C(=O)N1 (stereo not drawn), Cc1ccc(C(=O)N(C2CC2)C2CC(=O)NC2=O)cc1F (stereo not drawn) is higher in INHIBITION: 15.3% for the first, 50.3% for the second.

First: COc1cc(C(=O)N(C2CC2)C2CC(=O)NC2=O)ccc1C (stereo not drawn)
Second: Cn1c(C2CC2)nc2c1CCN(CCOc1cccc(F)c1)C2
The INHIBITION of the first is higher: 31% for the first, 11.9% for the second.

Compared with CC(=O)c1ccc(N2CCCC(CO)(CCc3ccccc3)C2)nc1 (stereo not drawn), CC(=O)c1ccc(N2CCCC(CO)(CCOc3ccccc3)C2)nc1 (stereo not drawn) is higher in INHIBITION: 43.7% for the first, 70.1% for the second.

First: CC(=O)c1ccc(N2CCC(CO)(CCOc3ccccc3)CC2)nc1
Second: O=C(Nc1ccc(N2CCCC2)nc1)N1CCc2ccccc2C1
The INHIBITION of the first is higher: 95.1% for the first, 63.5% for the second.

Compared with CN1C(=O)C2(CCN(S(C)(=O)=O)CC2)c2cc(F)ccc21, CN1CCN(S(C)(=O)=O)c2ccc(F)cc21 is higher in INHIBITION: 17.7% for the first, 21.8% for the second.

Going from O=C(CNCCn1cccn1)NCC1(c2ccccc2)CCOCC1 to CS(=O)(=O)NC[C@H]1OC[C@@H]2CCN(CCc3ccccc3)C[C@@H]21, the INHIBITION rises from 25.4% to 43.4%.

Going from CN1CCN(S(=O)(=O)c2cccc(C#N)c2)c2ccc(F)cc21 to O=C(Nc1ccc(N2CCCCC2)nc1)N1CCc2sccc2C1, the INHIBITION falls from 62.4% to -10.8%.

First: CC(C)N1CCCCC1CCn1cnc2cc(C(F)(F)F)ccc2c1=O (stereo not drawn)
Second: O=c1c2ccc(C(F)(F)F)cc2ncn1CCCN1CCCCC1CO (stereo not drawn)
The INHIBITION of the first is lower: 47.9% for the first, 56.6% for the second.
